Hit rate of the full screen: of about 5,500 compounds, about 2,000 (36%) were called active. Inconclusive results (about 18%) are left out. No stated cut-off is given here; in the data, active means normalized growth mostly below about 0.91 (no sharp cut-off); inconclusive means no clear call, values can overlap the other calls; inactive means mostly above about 0.92. Some of the results follow.
Test: chemical genetic growth profiling, strain panel (AID 1159580);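 further: tested at 20 µM; growth read once vehicle control cultures reached saturation at 30 °C; 1 = growth at the plate median or of vehicle wells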
Conditions: growth OD

Measured: normalized growth

C[C@]12CCC(=O)C=C1CCC1C2C(=O)C[C@@]2(C)C1CC[C@]2(O)C(=O)CO (stereo partly drawn)
inactive: S. cerevisiae deletion strains, locus YJL187C, strain SWE1, stronger effect = lower value 1.01 | S. cerevisiae deletion strains, locus YJR043C, strain POL32, stronger effect = lower value 1 | S. cerevisiae deletion strains, locus YJR066W, strain TOR1, stronger effect = lower value 0.967 | S. cerevisiae deletion strains, locus YKL009W, strain mrt4, stronger effect = lower value 1.06 | S. cerevisiae deletion strains, locus YKL068W, stronger effect = lower value 1.01 | S. cerevisiae deletion strains, locus YKL085W, strain MDH1 (second series), stronger effect = lower value 0.994 | S. cerevisiae deletion strains, locus YKL085W, strain MDH1, stronger effect = lower value 0.994 | S. cerevisiae deletion strains, locus YKL160W, strain elf1, stronger effect = lower value 1 | S. cerevisiae deletion strains, locus YKR001C, strain vps1, stronger effect = lower value 0.998 | S. cerevisiae deletion strains, locus YKR026C, strain gcn3, stronger effect = lower value 0.99 | S. cerevisiae deletion strains, locus YKR091W, strain srl3, stronger effect = lower value 0.999 | S. cerevisiae deletion strains, locus YLL001W, strain dnm1, stronger effect = lower value 1.03 | S. cerevisiae deletion strains, locus YLL026W, stronger effect = lower value 1 | S. cerevisiae deletion strains, locus YLL041C, strain sdh2, stronger effect = lower value 1.01 | S. cerevisiae deletion strains, locus YLR027C, strain aat2, stronger effect = lower value 1.01 | S. cerevisiae deletion strains, locus YLR039C, strain RIC1, stronger effect = lower value 1.01 | S. cerevisiae deletion strains, locus YLR058C, strain SHM2, stronger effect = lower value 0.981 | S. cerevisiae deletion strains, locus YLR102C, strain apc9, stronger effect = lower value 0.995 | S. cerevisiae deletion strains, locus YLR113W, strain HOG1, stronger effect = lower value 0.951 | S. cerevisiae deletion strains, locus YLR221C, strain rsa3, stronger effect = lower value 1 | S. cerevisiae deletion strains, locus YLR258W, strain gsy2, stronger effect = lower value 1.01 | S. cerevisiae deletion strains, locus YLR262C, strain YPT6 (second series), stronger effect = lower value 0.995 | S. cerevisiae deletion strains, locus YLR262C, strain YPT6, stronger effect = lower value 1.03 | S. cerevisiae deletion strains, locus YLR268W, strain sec22, stronger effect = lower value 1.05 | S. cerevisiae deletion strains, locus YLR320W, strain mms22, stronger effect = lower value 0.988 | S. cerevisiae deletion strains, locus YLR330W, strain CHS5, stronger effect = lower value 1 | S. cerevisiae deletion strains, locus YLR342W, strain FKS1 (second series), stronger effect = lower value 1.03 | S. cerevisiae deletion strains, locus YLR342W, strain FKS1, stronger effect = lower value 0.992 | S. cerevisiae deletion strains, locus YLR357W, strain rsc2, stronger effect = lower value 0.993 | S. cerevisiae deletion strains, locus YLR370C, strain arc18, stronger effect = lower value 1.01 | S. cerevisiae deletion strains, locus YLR371W, strain rom2, stronger effect = lower value 1.01 | S. cerevisiae deletion strains, locus YLR384C, strain iki3, stronger effect = lower value 1 | S. cerevisiae deletion strains, locus YLR418C, strain cdc73, stronger effect = lower value 1.03 | S. cerevisiae deletion strains, locus YML016C, strain PPZ1, stronger effect = lower value 1 | S. cerevisiae deletion strains, locus YML032C, strain rad52, stronger effect = lower value 0.957 | S. cerevisiae deletion strains, locus YML120C, strain ndi1, stronger effect = lower value 1.02 | S. cerevisiae deletion strains, locus YML124C, strain tub3, stronger effect = lower value 1 | S. cerevisiae deletion strains, locus YMR058W, strain fet3, stronger effect = lower value 0.998 | S. cerevisiae deletion strains, locus YMR078C, strain ctf18, stronger effect = lower value 1 | S. cerevisiae deletion strains, locus YMR125W, strain sto1, stronger effect = lower value 1 | S. cerevisiae deletion strains, locus YMR129W, stronger effect = lower value 0.989 | S. cerevisiae deletion strains, locus YMR205C, strain PFK2, stronger effect = lower value 0.987 | S. cerevisiae deletion strains, locus YMR223W, strain ubp8, stronger effect = lower value 0.977 | S. cerevisiae deletion strains, locus YMR231W, strain pep5, stronger effect = lower value 1.01 | S. cerevisiae deletion strains, locus YMR263W, strain SAP30, stronger effect = lower value 1 | S. cerevisiae deletion strains, locus YMR307W, strain GAS1, stronger effect = lower value 1.03 | S. cerevisiae deletion strains, locus YNL067W, strain RPL9B, stronger effect = lower value 1 | S. cerevisiae deletion strains, locus YNL071W, strain lat1, stronger effect = lower value 1.01 | S. cerevisiae deletion strains, locus YNL183C, strain NPR1, stronger effect = lower value 0.926 | S. cerevisiae deletion strains, locus YNL209W, strain ssb2, stronger effect = lower value 1 | S. cerevisiae deletion strains, locus YNL233W, strain BNI4, stronger effect = lower value 0.994 | S. cerevisiae deletion strains, locus YNL248C, strain rpa49, stronger effect = lower value 1 | S. cerevisiae deletion strains, locus YNL250W, strain rad50, stronger effect = lower value 0.999 | S. cerevisiae deletion strains, locus YNL271C, strain bni1, stronger effect = lower value 1 | S. cerevisiae deletion strains, locus YNL298W, strain CLA4, stronger effect = lower value 1.02 | S. cerevisiae deletion strains, locus YNL307C, strain MCK1, stronger effect = lower value 1.01 | S. cerevisiae deletion strains, locus YNL322C, strain KRE1 (second series), stronger effect = lower value 1 | S. cerevisiae deletion strains, locus YNR049C, strain mso1, stronger effect = lower value 1.01 | S. cerevisiae deletion strains, locus YNR052C, strain pop2, stronger effect = lower value 1 | S. cerevisiae deletion strains, locus YOL012C, strain htz1 0.71 | S. cerevisiae deletion strains, locus YOL147C, strain pex11, stronger effect = lower value 1.01 | S. cerevisiae deletion strains, locus YOR001W, strain rrp6, stronger effect = lower value 1.01 | S. cerevisiae deletion strains, locus YOR061W, strain CKA2, stronger effect = lower value 1.01 | S. cerevisiae deletion strains, locus YOR069W, strain VPS5, stronger effect = lower value 1.01 | S. cerevisiae deletion strains, locus YOR070C, strain gyp1, stronger effect = lower value 1.01 | S. cerevisiae deletion strains, locus YOR080W, strain dia2, stronger effect = lower value 1 | S. cerevisiae deletion strains, locus YOR083W, strain WHI5, stronger effect = lower value 1 | S. cerevisiae deletion strains, locus YOR106W, strain vam3, stronger effect = lower value 1.01 | S. cerevisiae deletion strains, locus YOR136W, strain idh2, stronger effect = lower value 1.01 | S. cerevisiae deletion strains, locus YOR144C, strain elg1, stronger effect = lower value 1 | S. cerevisiae deletion strains, locus YOR184W, strain ser1, stronger effect = lower value 1.03 | S. cerevisiae deletion strains, locus YOR231W, strain MKK1, stronger effect = lower value 0.985 | S. cerevisiae deletion strains, locus YOR265W, strain rbl2, stronger effect = lower value 1.02 | S. cerevisiae deletion strains, locus YOR270C, strain vph1, stronger effect = lower value 1.04 | S. cerevisiae deletion strains, locus YOR290C, strain snf2, stronger effect = lower value 0.964 | S. cerevisiae deletion strains, locus YOR316C, strain cot1, stronger effect = lower value 1 | S. cerevisiae deletion strains, locus YPL051W, strain arl3, stronger effect = lower value 1.02 | S. cerevisiae deletion strains, locus YPL055C, strain LGE1, stronger effect = lower value 0.992 | S. cerevisiae deletion strains, locus YPL078C, strain atp4, stronger effect = lower value 1.01 | S. cerevisiae deletion strains, locus YPL106C, strain sse1, stronger effect = lower value 0.96 | S. cerevisiae deletion strains, locus YPL240C, strain hsp82, stronger effect = lower value 0.981 | S. cerevisiae deletion strains, locus YPL256C, strain CLN2, stronger effect = lower value 0.981 | S. cerevisiae deletion strains, locus YPR119W, strain clb2, stronger effect = lower value 1 | S. cerevisiae deletion strains, locus YPR141C, strain kar3, stronger effect = lower value 0.994 | S. cerevisiae deletion strains, locus YPR163C, strain tif3, stronger effect = lower value 0.996 | S. cerevisiae deletion strains, locus YPR167C, strain met16, stronger effect = lower value 1.01 | S. cerevisiae deletion strains, strain wtn01, stronger effect = lower value 1.05 | S. cerevisiae strains, strain wild type, stronger effect = lower value 0.995

Source: PubChem BioAssay AID1159580 (chemical genetic matrix, 2015)
